Assay outcomes deposited in PubChem by National Center for Advancing Translational Sciences (NCATS).
Hits are enriched below; roughly 12% of the tested compounds scored in any of these assays.
JMJD2A Tudor: JMJD2A Tudor domain (human) inhibition. O75164. AlphaScreen JMJD2A-Tudor / H3K4me3 peptide binding. Potency, µM (doses to about 114 µM), inactives show top-dose activity change, negative = inhibition, most hits filed as inhibitors. 4.4% of 390,000 active. AID 504339; also: potency is read from the fitted curve at half-maximal effect; % is scaled to controls: 0 for no effect and ±100 for the full control effect; nearly all actives have a fitted effect of over 50% in size
Target sequence (O75164 whole entry, looked up, the tested form may be a part): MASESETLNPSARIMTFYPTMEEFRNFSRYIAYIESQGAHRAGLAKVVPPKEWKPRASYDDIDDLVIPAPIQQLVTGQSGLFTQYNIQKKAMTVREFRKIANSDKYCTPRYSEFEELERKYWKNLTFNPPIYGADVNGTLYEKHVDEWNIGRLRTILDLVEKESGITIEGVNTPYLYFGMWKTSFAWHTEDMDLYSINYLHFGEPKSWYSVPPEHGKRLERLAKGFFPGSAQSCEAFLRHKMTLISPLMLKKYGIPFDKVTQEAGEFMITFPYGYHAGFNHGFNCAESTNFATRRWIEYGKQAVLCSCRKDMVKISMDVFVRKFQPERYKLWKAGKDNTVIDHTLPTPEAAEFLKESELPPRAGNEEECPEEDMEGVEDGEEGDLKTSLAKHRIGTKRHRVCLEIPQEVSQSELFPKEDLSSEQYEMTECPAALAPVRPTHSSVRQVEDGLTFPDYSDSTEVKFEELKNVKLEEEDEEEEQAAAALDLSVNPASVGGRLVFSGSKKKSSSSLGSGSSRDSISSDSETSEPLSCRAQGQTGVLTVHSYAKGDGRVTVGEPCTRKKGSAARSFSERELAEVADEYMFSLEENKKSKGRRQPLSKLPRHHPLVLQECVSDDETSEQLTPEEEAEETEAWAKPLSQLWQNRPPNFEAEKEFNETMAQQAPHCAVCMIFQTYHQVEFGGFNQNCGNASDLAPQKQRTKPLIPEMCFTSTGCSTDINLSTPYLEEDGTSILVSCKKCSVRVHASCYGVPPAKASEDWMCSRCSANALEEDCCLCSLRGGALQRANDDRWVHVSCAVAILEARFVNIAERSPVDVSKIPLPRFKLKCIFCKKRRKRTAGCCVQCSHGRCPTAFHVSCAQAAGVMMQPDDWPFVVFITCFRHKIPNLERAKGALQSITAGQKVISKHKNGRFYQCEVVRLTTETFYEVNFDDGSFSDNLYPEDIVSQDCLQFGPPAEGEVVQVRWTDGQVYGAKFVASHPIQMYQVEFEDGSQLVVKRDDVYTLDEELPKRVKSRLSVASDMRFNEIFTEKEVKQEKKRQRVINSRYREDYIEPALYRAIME
HP1b chromo inh: inhibitors of HP1-beta chromodomain binding to methylated histone tails. P83916. AlphaScreen HP1-beta / biotin-H3K9me3 peptide binding. Potency, µM (doses to about 114 µM), inactives show at the top dose activity change, negative = inhibition, usual class: inhibitors. 0.56% of 390,000 active; also: potency is read from the fitted curve at half-maximal effect; nearly all actives have a fitted effect of over 70% in size
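Compound inhibition of the preformed complex between 50 nM HP1-beta and 50 nM biotinylated H3K9me3 peptide was read by AlphaScreen. Buffer was PBS pH 7.4 with 0.01% Tween-20. Incubations ran 30 min at room temperature, with 10 ug/mL donor/acceptor beads.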
BAZ2B block: BAZ2B (human) inhibition. Q9UIF8. Potency, µM (highest dose often 114 µM), for inactives: top-dose activity change, negative = inhibition, most hits filed as inhibitors. AlphaScreen BAZ2B-H3K14Ac peptide displacement. AID 504333. 4.4% of 360,000 active; also: potency is read from the fitted curve at half-maximal effect; % is scaled to controls: 0 for no effect and ±100 for the full control effect; nearly all actives have a fitted effect of over 60% in size
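AlphaScreen displacement: compounds (up to 110uM) incubated 30 min at room temperature with a preformed 50 nM BAZ2B/50 nM biotinylated H3K14Ac peptide complex in PBS pH 7.4 with Tween-20. Donor and acceptor beads at 10 ug/mL final added, 20 min light-protected before reading.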
G9a block: blocks human histone lysine methyltransferase G9a; G9a H3K9 monomethylation, AlphaScreen, 2 h; Potency, µM (highest dose often 102 µM), without a hit: top-dose activity, negative = inhibition, usual class: inhibitors; AID 504332; 8.8% of 350,000 active; also: potency is read from the fitted curve at half-maximal effect; % is scaled to controls: 0 for no effect and ±100 for the full control effect; nearly all actives have a fitted effect of over 75% in size
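Methyltransferase reactions run at room temperature for 2 h (20 nM enzyme, 500 nM biotin-H3K9 peptide, 20 uM SAM) after a 15 min compound preincubation; product detected by AlphaScreen beads and anti-H3K9me1 antibody.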
PI5P4Ka inh: PI5P4K alpha (human) kinase inhibition; P48426; PI5P4Kalpha enzyme, ADP-Glo luminescence, 60 min; stronger effect = lower value; max response, %; 1.2% of 330,000 active; AID 652105; active = max response of -50% or lower; inconclusive = between -30% and -50%; inactive = -30% or higher; also: value at the top dose of about 77 µM; % is scaled to controls: 0 for no effect and ±100 for the full control effect
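Luminescence from ADP-Glo served as readout of PI5P4Kalpha activity in a qHTS format. Reaction: enzyme, substrate, compound, ATP at 5 microM final, 60 min at RT.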
PLK1 PBD inh: blocks phosphopeptide binding to human PLK1 polo-box domain; Plk1 PBD binding of FITC phosphopeptide, fluorescence polarization; Potency, µM, for inactives: max response, negative = inhibition, usual class: inhibitors; 2.8% of 360,000 active; P53350; also: potency is read from the fitted curve at half-maximal effect; series mostly up to about 57 µM; % is scaled to controls: 0 for no effect and ±100 for the full control effect; nearly all actives have a fitted effect of over 65% in size
Numbers without * were called inactive; ! = a repeat was not active; [ ] = remark or other dose. Unless noted, calls follow the shape of the dose curve; as a rule, active = well fitted curve in the direction sought with a large enough effect; inconclusive = small, poorly fitted or top-dose-only effect, or another doubt; inactive = no such curve, though single readings can be large; an effect the other way counts as inactive or inconclusive.

CCc1oc2ccccc2c1C(=O)CCN1CCCCC1 was read as JMJD2A Tudor -22%, HP1b chromo inh 39%, BAZ2B block 8%, G9a block 1.4µM* and PLK1 PBD inh 12µM*.
For O=S(=O)(N/N=C/c1ccc(N2CCOCC2)cc1)c1ccccc1 the results were JMJD2A Tudor -21%, HP1b chromo inh 4%, BAZ2B block 5%, G9a block 45µM*, PI5P4Ka inh -13 and PLK1 PBD inh -1%.
`COc1ccccc1-n1c([S-])c(C(=O)Nc2ccccc2C(F)(F)F)[n+]2ccc(C(=O)NCCO)cc12` gave JMJD2A Tudor inconclusive, HP1b chromo inh inconclusive, BAZ2B block -19%, G9a block 20µM*, PI5P4Ka inh -4 and PLK1 PBD inh -26%.
COc1ccc(C(=O)NCc2nnc(SCC(=O)NC3CCCC3)o2)cc1 was read as JMJD2A Tudor -3%, HP1b chromo inh 35%, BAZ2B block -5%, G9a block -3%[59 µM], PI5P4Ka inh -2 and PLK1 PBD inh 2%.
NC(=O)c1c(NC(=O)CSc2nnc(Cc3ccccc3)n2Cc2ccco2)sc2c1CCC2 was read as JMJD2A Tudor inconclusive, HP1b chromo inh -19%, BAZ2B block -35%, G9a block 40µM* and PLK1 PBD inh inconclusive.
Screening Cc1ccc(Cl)cc1NC(=O)Cn1c(=O)oc2cc(S(=O)(=O)N3CCCC3)ccc21 returned JMJD2A Tudor -18%, HP1b chromo inh 9%, BAZ2B block 0% and G9a block 6%[59 µM].
Screening C/C(=C\c1ccccc1)CN(C)CCN(C)C returned BAZ2B block -2% and G9a block 56µM*.
`O=C(O)c1ccc(CNc2ccccc2C(=O)O)cc1` gave JMJD2A Tudor 56µM*, HP1b chromo inh 8%, BAZ2B block inconclusive, G9a block inconclusive, PI5P4Ka inh -14 and PLK1 PBD inh -4%.
COCCCNC(=O)C[C@@H]1C[C@@]2(C(=O)OC)CCCCC=C2N(CCc2ccc(OC)c(OC)c2)C1=O was read as PI5P4Ka inh -4 and PLK1 PBD inh -6%.
Screening CC(=O)N1CCc2c(sc(NC(=O)C3COc4ccccc4O3)c2C(N)=O)C1 (stereo not drawn) returned JMJD2A Tudor -12%, HP1b chromo inh -4%, BAZ2B block -25%, PI5P4Ka inh -22 and PLK1 PBD inh 19µM*.
Cc1cccc(C2c3[nH]c4ccccc4c3CCN2C(=O)Cc2nc(-c3ccccc3)n[nH]2)n1 (stereo not drawn) was read as JMJD2A Tudor inconclusive, HP1b chromo inh -3%, BAZ2B block -37%, G9a block inconclusive, PI5P4Ka inh 3 and PLK1 PBD inh 2%.
`C=CCn1c(Cc2ccc(OCC)cc2)nnc1SCC(N)=O` gave JMJD2A Tudor -6%, HP1b chromo inh 33%, BAZ2B block 7%, G9a block -3%[12.7 µM] and PLK1 PBD inh -5%.
Screening CN1CCN([C@@H](c2ccccc2)c2ccc(Cl)cc2)CC1 returned G9a block 3%[21.5 µM].
`Fc1ccc(Nc2c(-c3c[nH]c4ccccc34)nc3ccccn23)cc1` gave JMJD2A Tudor 35µM*, HP1b chromo inh inconclusive, BAZ2B block inconclusive and G9a block inconclusive.
Screening CC1CCN(Cc2c(O)ccc3c2O/C(=C\c2ccco2)C3=O)CC1 returned JMJD2A Tudor -27%, HP1b chromo inh 15%, BAZ2B block 50µM*, G9a block 5.6µM*, PI5P4Ka inh -15 and PLK1 PBD inh inconclusive.
N#C/C(=C/c1ccc(N2CCCCCC2)o1)c1cccc(F)c1 was read as JMJD2A Tudor 40µM*, HP1b chromo inh inconclusive, BAZ2B block inconclusive, G9a block inconclusive and PLK1 PBD inh -10%.
`O[C@H]1C[C@H](c2ccc(Cl)cc2)N(CC2CCCCC2)C[C@@H]1n1cc(C2CC2)nn1` gave PI5P4Ka inh -2 and PLK1 PBD inh 0%.
`Cc1ccccc1OCC(=O)Nc1cc(S(=O)(=O)N2CCOCC2)ccc1N1CCCC1` gave JMJD2A Tudor -34%, HP1b chromo inh 25%, BAZ2B block inconclusive, G9a block -8%[12.7 µM], PI5P4Ka inh -8 and PLK1 PBD inh -2%.
For O=C(NC1=NCCS1)C12CC3CC(C1)CC(C(=O)NC1=NCCS1)(C3)C2 the results were JMJD2A Tudor 56µM*, HP1b chromo inh 0%, BAZ2B block 50µM*, G9a block inconclusive, PI5P4Ka inh -4 and PLK1 PBD inh -12%.
`COc1ccccc1N(C(=O)c1snc(C(N)=O)c1N)C(C(=O)NC1CCCC1)c1ccco1` (stereo not drawn) gave JMJD2A Tudor -29%, HP1b chromo inh 26%, BAZ2B block -5%, G9a block -12% and PLK1 PBD inh -3%.
`Cc1ccc(Cl)cc1NS(=O)(=O)c1cc2c(cc1Cl)CCC(=O)N2` gave JMJD2A Tudor -18%.
Screening Cc1cc(C)c2c(=O)[nH]c(SCC(=O)c3ccc(C)c(C)c3)nc2n1 returned JMJD2A Tudor 2%, HP1b chromo inh 24%, BAZ2B block -13%, G9a block 50µM*, PI5P4Ka inh 3 and PLK1 PBD inh 0%.
CCN(CC)c1ccc(S(=O)(=O)N2CCOCC2)cc1NC(=O)COC(=O)/C=C/c1ccc(C)o1 was read as JMJD2A Tudor -24%, HP1b chromo inh 6%, BAZ2B block -29%, G9a block 45µM*, PI5P4Ka inh -1 and PLK1 PBD inh -7%.
`Cc1ccccc1NC(=O)COc1coc(CN2CCN(c3ccccc3)CC2)cc1=O` gave JMJD2A Tudor -19%, HP1b chromo inh 7%, BAZ2B block -2%, G9a block inconclusive, PI5P4Ka inh -16 and PLK1 PBD inh -7%.
CCN1CCN(c2ccc(S(=O)(=O)N3CCCCC3)cc2NC(=O)COc2ccc(Cl)c(C)c2)CC1 was read as JMJD2A Tudor inconclusive, HP1b chromo inh 11%, BAZ2B block inconclusive, G9a block 7%[12.7 µM], PI5P4Ka inh -1 and PLK1 PBD inh 0%.
CCc1cc2c(s1)c1cnn(Cc3ccccc3F)c(=O)c1n2C was read as JMJD2A Tudor 16%.
For O=C(CSc1ccc(-c2ccncc2)nn1)c1ccc(Cl)cc1 the results were JMJD2A Tudor -9%, HP1b chromo inh 32%, BAZ2B block -3%, G9a block 3%[59 µM], PI5P4Ka inh -9 and PLK1 PBD inh -19%.
